PubChem BioAssay (NCI)
Compounds without any hit were thinned out: in the full panel of roughly 83,000, 20% have a hit.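 In brief: 96-well plates, 48 h treatment, single concentration, percent growth endpoint.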 Values without a mark were called inactive. Active and inactive are the calls of the source. The calls were made as follows: active = growth percent below 10; inactive = the rest.

Experiments:
Assay in all cases: NCI-60 one-dose screen, 48 h (100 = growth as untreated, 0 = no growth, -100 = all killed)
Settings in all cases: 10 µM unless noted
NCI-H23 lung = tested on: NCI-H23 lung
NCI-H226 lung = tested on: NCI-H226 lung
NCI-H322M lung = tested on: NCI-H322M lung
HOP-62 NSCLC = tested on: HOP-62 NSCLC
NCI-H460 lung = tested on: NCI-H460 lung
HOP-92 NSCLC = tested on: HOP-92 NSCLC
NCI-H522 lung = tested on: NCI-H522 lung
A549/ATCC NSCLC = tested on: A549/ATCC NSCLC
786-0 renal = tested on: 786-0 renal
COLO 205 colon = tested on: COLO 205 colon

Row | Structure (SMILES) | growth (NCI-H23 lung) | growth (NCI-H226 lung) | growth (NCI-H322M lung) | growth (HOP-62 NSCLC) | growth (NCI-H460 lung) | growth (HOP-92 NSCLC) | growth (NCI-H522 lung) | growth (A549/ATCC NSCLC) [%] | growth (786-0 renal) | growth (COLO 205 colon)
1 | C=C1C(=O)O[C@H]2[C@H]1CC/C(COC(=O)CCC(=O)NCCOCCOCC(=O)Nc1ccc(OC)c(C(N)=O)c1O)=C\CC[C@@]1(C)O[C@@H]21 | 101% | 55.5% | 101% | 90.3% | 79.3% | 68.6% | 26.5% | 91.4 | 91.8% | 63.7%
2 | N/C(=N\c1nc2ccccc2s1)NC(=O)Nc1cccc2ccccc12 | 29.6% | 66.8% | 41.8% | 34.5% | 10.7% | 48.4% | 5.26% (active) | 27.7 | 34.5% | 3.54% (active)
3 | CCCCOc1nc2ccc(OC)cc2cc1-c1cc(-c2ccc(Cl)cc2)nc(-c2ccc(Cl)cc2)c1 | 102% | 103% | 99.7% | 110% | 107% | 97.6% | 98.7% | 99.3 | 112% | 112%
4 | CN1CCN(c2ccc(-c3ccc4ncc(C#N)c(Nc5ccc(F)c(Cl)c5)c4c3)cn2)CC1 | 79% | 84.2% | 16.8% | 68.7% | 26.9% | 57.9% | 39.1% | 51.3 | 52.9% | 57.1%
5 | CCOC(=O)/C(C#N)=C\Nc1ccc2ncnc(Nc3ccc(Cl)cc3Cl)c2c1 | 99.5% | 99.8% | 75.6% | 101% | 84.8% | 56.5% | 95.8% | 72.1 | 82.6% | 108%
6 | CCN1C(=O)N(CC)C2Nn3c(s/c(=C4\C(=O)N(CCC(C)C)c5ccccc54)c3=O)=NC21 (stereo not given) | 87.8% | 83.9% | 92.4% | 89.2% | 106% | 73.2% | 50.4% | 90 | 57.1% | 73.2%
7 | O=c1c2cc(F)cc(Cl)c2sc2c(NCCCNCCO)nc3ccccc3c12 | 89.9% | 106% | 89.8% | 90.1% | 10.3% | 65.6% | 92.4% | 83.7 | 81.7% | 73.5%
8 | COc1nc2ccccc2cc1-c1nc2c(cnn2-c2ccccc2)c(=O)[nH]1 | 46.2% | 73.3% | 82.1% | 44.2% | 24.4% | 64.6% | 21.6% | 50.2 | 61.9% | 32.6%
9 | COc1ccc(NC2=C(Br)C(=O)C(C)=C(C)C2=O)cc1 | 79.7% | 75.5% | 89.9% | 84.2% | 99.9% | -73.6% (active) | 87.6% | 99.5 | 103% | 115%
10 | CNc1ccc(Nc2cccc(C)c2)c2c1C(=O)c1ccccc1C2=O | 89.9% | 93.1% | 82.1% | 102% | 87.6% | 28.9% | 75.9% | 97.7 | 100% | 105%
11 | O=C(O)CCC(=O)Nc1nnc(-c2ccccc2)s1 | 99.7% | 116% | 105% | 94.2% | 104% | 93.1% | 80.1% | 102 | 92.9% | 108%
12 | CC([C@H]1CCC2C3CCC4C[C@@H](NC=O)CC[C@]4(C)C3CC[C@@]21C)N(C)C (stereo not given in full) | 30.2% | 43.2% | -4.46% (active) | -55.5% (active) | -59.3% (active) | 0.955% (active) | 56.5% | 15.9 | -88.4% (active) | -83.4% (active)
13 | Brc1c[n+](Cc2ccc3ccccc3c2)cn1Cc1ccc2ccccc2c1 | 9.7% (active) | 34.4% | 73.8% | 48% | 20.1% | -24% (active) | 13.3% | 70 | 44.3% | -49.6% (active)
14 | COc1ccc(C2C(C#N)=C(N)Oc3c2sc2c(C)cccc32)cc1 (stereo not given) | 18.2% | 13.5% | 48.2% | 40.8% | 7.35% (active) | 80% | 21.5% | 28.4 | 27.8% | 0.625% (active)
15 | CC(=O)Oc1ccccc1C(=O)N=C1[Se]CCCN1C(=O)c1ccccc1OC(C)=O | 6.41% (active) | -19.1% (active) | -5.61% (active) | 17.7% | 5.16% (active) | -10.3% (active) | 73.3% | 77.9 | 95.9% | 114%
16 | CCN(CC)S(=O)(=O)c1ccc(NC(=O)CSc2nnc(C)n2-c2ccccc2)cc1 | 97.6% | 95.3% | 113% | 104% | 115% | 76.9% | 85.3% | 109 | 109% | 112%
17 | CNC(C)[C@H]1CCC2C3CCC4C[C@@H](N(C)C(=O)c5ccccc5)CC[C@]4(C)C3CC[C@@]21C (stereo not given in full) | 40.9% | 80.3% | 12.6% | 38.4% | -7.41% (active) | 19.2% | 69.5% | 39.9 | 40.1% | -79.3% (active)
18 | CCCCn1c(=O)c(-c2cc(-c3ccc(Cl)cc3)nc(-c3ccc(Cl)cc3)c2)cc2cc(C)ccc21 | 101% | 105% | 95.5% | 102% | 106% | 103% | 94.9% | 98.2 | 102% | 111%
19 | CNc1nc2c(s1)C(c1cccc(F)c1)CC(=O)N2 (stereo not given) | 100% | 90.3% | 99.1% | 93.3% | 106% | 93.4% | 87.4% | 106 | 97.4% | 110%
20 | CCOC(=O)NCCc1ccccc1 | 101% | 107% | 93.2% | 99.7% | 112% | 82% | 98.1% | 89.6 | 112% | 112%
21 | CCC(C)(c1cc(C(C)(C)C)c(O)c(C(C)(C)C)c1)c1cc(C(C)(C)C)c(O)c(C(C)(C)C)c1 | 96.2% | 100% | 98% | 92.4% | 106% | 92.9% | 86.4% | 93.5 | 99.2% | 107%
22 | CCOC(=O)C1=C(N)Oc2c(sc3c(C)cccc23)C1c1ccc(OC)cc1 (stereo not given) | 46.4% | 55.2% | 50.9% | 34.4% | 21.9% | 66.1% | 17.1% | 42.7 | 49.3% | 118%
23 | CN(C)CCN1CCN(c2ncccc2C2Nc3ccccc3-n3cccc32)CC1 (stereo not given) | 96.2% | 102% | 102% | 109% | 106% | 84.9% | 104% | 103 | 91.8% | -48.6% (active)
24 | Cc1cc(=O)oc2cc(OC(=O)CN3CCN(C)CC3)ccc12 | 97.4% | 100% | 105% | 99.3% | 102% | 88.5% | 92.4% | 102 | 105% | 110%
25 | Cc1ccc(/C=N\NC(=O)c2[nH]c3ccc(F)cc3c2-c2ccccc2)cc1 | 38% | 46.4% | 57.7% | 42.3% | 3.26% (active) | 4.75% (active) | -42.3% (active) | 23 | 35.1% | -78.8% (active)
26 | CCOC(=O)c1[nH]c(C)c(C(=O)OCc2ccccc2C#N)c1C | 69% | 100% | 88.4% | 68.7% | 83.4% | 47.4% | 51.8% | 83.6 | 61.2% | 89.8%
27 | CN(C)CCNc1nc2ccccc2c2c(=O)c3cc(F)ccc3sc12 | 58.6% | 83.3% | 53% | 51.9% | -5.59% (active) | 10% | 37.8% | 38.9 | 54.1% | -39.6% (active)
